Bioassay records as filed in PubChem BioAssay.
Insulin prom up – insulin promoter activators in MIN6 cells, imaging, high-content screening, mouse beta cells | MIN6 insulin promoter-GFP reporter; hits give high values | z-score at 5 µM | actives 0.3% (n = 190,000) | AID 1625, 2009;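 active = z-score above 3 at 5 µM with at least 500 cells counted in the well; inconclusive = wells under 500 cells, flagged as cytotoxic or low count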
L major viab – Leishmania major promastigote growth inhibition, primary screen; Leishmania major promastigotes, resazurin fluorescence viability; inhibition, % at 10 µM; actives 9% (n = 200,000); in the data active = inhibition above about 50%;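 also: promastigotes grown with compound for 44 hours at 28 °C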
Autophagy mod – autophagy modulators in MEF cells, primary screen, imaging, high-content, MEF GFP-LC3 | calls only at 10 µM (by protocol) | actives 0.98% (n = 190,000) | MEF GFP-LC3 puncta imaging; test concentration mostly 10 µM | AID 463193, 2010;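 active = percentage of spot-positive cells more than 3 SD above its plate mean, without a fluorescence outlier flag or 80% toxicity; inconclusive = no clear call, values can overlap the other calls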
INS promoter inh – inhibitors of insulin promoter-driven GFP, primary screen, imaging, TRM-6 cells (human fetal islet line), eGFP reporter, cell count; inhibition, % at 2 µM; AID 1273, 2008; reporter expression induced with tamoxifen; actives 0.9% (n = 130,000);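 active = inhibition above the mean plus 3 SD, with well images judged a real hit on visual review, cut at about 60% in these data, passing the limit was not always enough; inconclusive = inhibition over the cutoff but images rejected on review; inactive = inhibition not above the cutoff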
WT yeast gro inh – growth inhibition of WT strain, primary screen, mitochondrial fusion inhibitor project, WT and mutant strains, chemical genetic. mitochondrial fusion phenotypic screen. inhibition, % at 10 µM. actives 2.1% (n = 190,000). AID 1362, 2008; in the data active = inhibition above about 58%; tested in S. cerevisiae
Each line names hits and unclear results; the compound was inactive in the other large screens. Sampled rows, rich in hits. Any-hit rate of the full collection: about 11%.

C/C(Cn1nc([N+](=O)[O-])cc1C)=N\NC(=O)COc1ccccc1[N+](=O)[O-]	none
CCNC(=S)SCCOc1ccc(C)cc1	L major viab 57
Cc1ccc(NC(=O)c2cc(N3C(=O)C=CC3=O)ccc2Cl)cc1C	none
Cn1c(SCC(=O)N2CCN(c3ccccc3)CC2)nnc1-c1c[nH]c2ccccc12	none (no result: INS promoter inh)
COc1ccc(/C=C/C(=O)c2ccc(Cl)s2)cc1O	L major viab 91.6
Cc1c(Cl)c([N+](=O)[O-])nn1Cc1ccc(C(=O)Nc2ccc(Cl)cn2)o1	none (no result: Insulin prom up)
O=C(CN1CCCCC1)Nc1ccc(S(=O)(=O)N2CCCCCC2)cc1	none
CCCCN(C)C(=O)c1oc2ccc(S(=O)(=O)N3CCCCCC3)cc2c1C	none
COC(=O)C1CSC(c2ccc(Cl)cc2)N1C(=O)c1ccccc1 (stereo not drawn)	none
CCOc1ccc(N(CC(=O)NC(C(C)C)C(C)C)S(=O)(=O)c2ccc(OC)c(OC)c2)cc1	none (no result: INS promoter inh)
COc1ccccc1CNC(=S)Nc1cc(C)ccc1C	WT yeast gro inh 66 (no result: INS promoter inh)
CC(=O)OCC1(C)CN(c2ccccc2)N(C(=O)c2ccc(F)cc2)C1=O (stereo not drawn)	none (no result: INS promoter inh)
COc1cccc(C(C(=O)NC2CCCCC2)N(CCN2CCOCC2)C(=O)C2COc3ccccc3O2)c1 (stereo not drawn)	none (no result: Insulin prom up)
COc1ccc(N2CCN(c3c(S(=O)(=O)c4ccccc4)cnc4ccc(OC)cc34)CC2)cc1	L major viab 61, WT yeast gro inh 76 (no result: INS promoter inh)
COc1cccc(/C=N/NC(=O)c2[nH]c(C)c(C(=O)N/N=C/c3cccc(OC)c3O)c2C)c1O	L major viab 91.3
O=C(N/N=C/c1cc(Cl)ccc1O)c1ccc(Br)cc1	L major viab 99 (no result: INS promoter inh)
N#C/C(=C/c1ccc(-c2ccc(S(N)(=O)=O)cc2)o1)c1nc2ccccc2s1	Autophagy mod active (no result: Insulin prom up)
COc1cc(C(=O)O/N=C(\N)c2ccncc2)cc(OC)c1OC	L major viab 82 (no result: INS promoter inh)
O=C(Nc1cccc(-c2cn3cccnc3n2)c1)c1cccs1	L major viab 98 (no result: INS promoter inh)
CCNc1ccc(S(N)(=O)=O)cc1[N+](=O)[O-]	none
O=C1/C(=C/c2cccnc2)Oc2cc(OS(=O)(=O)c3ccccc3)ccc21	L major viab 57
CCCC(=O)C1=C(O)C(c2cccc(Oc3ccccc3)c2)CCC1=O (stereo not drawn)	WT yeast gro inh 67 (no result: INS promoter inh)
CCOc1cc(S(=O)(=O)N(Cc2ccccc2)Cc2ccccc2)c(OCC)cc1-n1cnnn1	L major viab 92
CCCCNC(=O)c1cc(-c2ccc(OC)c(OC)c2)on1	none (no result: Autophagy mod, INS promoter inh)
Cc1ccc(Cc2cc(-c3ccc(C)cc3)n[nH]c2=O)cc1	none (no result: L major viab, Autophagy mod, INS promoter inh, WT yeast gro inh)
CCC(C)(C)n1nnnc1C(c1ccc(C)cc1)N1CCN(Cc2ccc3c(c2)OCO3)CC1 (stereo not drawn)	L major viab 81
Fc1ccc(-c2nnn3c2nc(NCc2ccccc2)c2ccccc23)cc1	none (no result: L major viab, Autophagy mod, INS promoter inh, WT yeast gro inh)
O=C(CC1C(=O)NCCN1Cc1ccc(F)cc1)NCCCn1cccn1 (stereo not drawn)	none (no result: Insulin prom up, INS promoter inh)
O=C(Nc1nc2cc3c(cc2s1)OCCO3)c1cccs1	none (no result: L major viab, Autophagy mod, INS promoter inh, WT yeast gro inh)
CNC(=O)c1ccsc1NC(=O)c1ccc(Cl)s1	none (no result: INS promoter inh)
COCCC(=O)N1CCCC(C(=O)c2ccc3c4c(cccc24)CC3)C1 (stereo not drawn)	none (no result: INS promoter inh)
CCC(CC)NC(=O)Nc1ccc(C)cc1	none (no result: L major viab, Autophagy mod, INS promoter inh, WT yeast gro inh)
O=C1/C(=C\c2cccnc2)Sc2ccccc21	L major viab 99.6
Cc1ccc(-c2nn3cnnc3c3ccccc23)cc1	none
Cc1cc(S(=O)(=O)N2CCN(c3ccc(F)cc3)CC2)c(C)s1	none (no result: INS promoter inh)
CN(c1ccccc1)S(=O)(=O)c1cccc(NC(=O)CSc2nnc(N)s2)c1	L major viab 78.1
CCOc1ccccc1NC(=O)C(OC(=O)c1ccc(O)cc1)c1ccccc1 (stereo not drawn)	WT yeast gro inh 77
O=C(CC1C(=O)NCCN1C(=O)Nc1ccc(Cl)cc1)Nc1ccc(F)cc1 (stereo not drawn)	Autophagy mod active (no result: INS promoter inh)
Cc1ccc2[nH]c(=O)c(C3C(C#N)=C(N)Oc4c3ccc3cccnc43)cc2c1 (stereo not drawn)	L major viab 95.8
COc1cccc(NC(=O)CCSc2nnc3scc(-c4ccccc4)n23)c1	none
CCOC(=O)c1[nH]c2ccc(OC)cc2c1NC(=S)N1CCN(c2ccccc2)CC1	L major viab 77.1
COc1ccc(C(C(=O)NC(C)(C)C)N(Cc2ccc(C)cc2)C(=O)CCC(=O)Nc2cc(C)on2)cc1 (stereo not drawn)	L major viab 94.4 (no result: INS promoter inh)
O=[N+]([O-])c1ccc(-c2ccc(S(=O)(=O)NCCN3CCCC3)cc2)cc1	L major viab 80 (no result: INS promoter inh)
Cc1cc(O)ccc1NC(=O)CCN1C(=O)c2ccc([N+](=O)[O-])cc2C1=O	L major viab 70
CC(=O)c1cn(Cc2ccccc2)c(=O)[nH]c1=O	none (no result: INS promoter inh)
CC12CCC(C/C1=N\N=C1\NC(=O)/C(=C\c3ccc(Cl)cc3)S1)C2(C)C (stereo not drawn)	none
CSc1nnc(-c2sc3cc(C(F)(F)F)cnc3c2-c2ccccc2)n1C	none
Cc1nc(NC(=O)COC(=O)c2ccc(S(=O)(=O)N3CCc4ccccc4C3)cc2)c(Cl)cc1Cl	none
C=CCNCC(=O)N1N=C(c2ccc3ccccc3c2)CC1c1ccc(OC)cc1 (stereo not drawn)	Autophagy mod active
O=C(CCCOc1ccc(Cl)cc1Cl)NCCCn1ccnc1	L major viab 66 (no result: INS promoter inh)
COc1ccc(CN(C)CC(=O)Nc2cc(OC)c([N+](=O)[O-])cc2C)c(OC)c1	INS promoter inh 71
Cc1ccc(C(=O)Nc2nc(C(C)(C)C)cs2)s1	L major viab 55 (no result: Insulin prom up)
CC1CCN(Cc2nc(-c3ccccc3)no2)CC1	none (no result: Insulin prom up, INS promoter inh)
Cc1cc(N2C(=O)C3C4CC(C(Br)C4Br)C3C2=O)no1 (stereo not drawn)	none
Cc1c(-c2ccccc2)nc2ccccc2c1C(=O)Oc1ccc([N+](=O)[O-])cc1	L major viab 50
N#Cc1c(-c2ccc(F)cc2)cc(-c2cccnc2)nc1N	none
O=C(c1ccc(S(=O)(=O)c2ccc(Cl)cc2)cc1)N1CCOCC1	none (no result: INS promoter inh)
CCCCNC(=O)c1onc(CSc2ccc(C(C)C)cc2)c1C(=O)O	none (no result: INS promoter inh)
CC(=O)c1nn(-c2ccccc2)cc1C(=O)c1cccc(Br)c1	none
O=C(CSc1nnc(-c2ccncc2)n1Cc1ccco1)OC1CCCCC1	L major viab 81.3
Cc1ccc(NC2=Nc3ccccc3N3C2=Nc2c(c(C)nn2-c2ccccc2)C3c2ccc(O)c(O)c2)cc1 (stereo not drawn)	L major viab 86, Autophagy mod active
COc1ccc(CNC(=O)C/C(C)=N/NC(=O)COc2ccc(C)cc2Br)cc1	none
CCCCNS(=O)(=O)/C=C/c1ccccc1	Autophagy mod active
O=S(=O)(c1ccccc1)c1nc(NC2CC2)sc1Cl	none
Cc1ccc(OCCNC(=O)C2CCCCC2)cc1	none (no result: INS promoter inh)
O=C(CN1CCCC1)Nc1ccc(OCc2ccccc2)cc1	none (no result: INS promoter inh)
CC1=C(C)CC(C(=O)Nc2ccc(C(=O)N3CCOCC3)cc2)C(C(=O)O)C1 (stereo not drawn)	none (no result: INS promoter inh)
Cc1ccccc1CN(C)CC(=O)Nc1cccc(S(=O)(=O)N(C)c2ccccc2)c1	L major viab 71.0 (no result: INS promoter inh)
Cc1ccc(S(=O)(=O)NCCCNC(=O)N2CCOCC2)cc1	Autophagy mod active
COc1ccc(C(=NNc2ccccc2C(=O)O)c2ccc(OC)cc2)cc1	WT yeast gro inh 82
O=C(O)c1ccc(NS(=O)(=O)c2cc(Cl)ccc2Cl)cc1	L major viab 94.5
O=c1[nH]cc(I)cc1I	none (no result: L major viab, Autophagy mod, INS promoter inh, WT yeast gro inh)
O=C(NC1CCCCC1)N1CCC(c2nc(-c3ccc(S(=O)(=O)N4CCCC4)cc3)no2)CC1	L major viab 75 (no result: INS promoter inh)
